# Assay outcomes: PubChem, National Center for Advancing Translational Sciences (NCATS)
# The full list was thinned out, with hits kept by preference.
# DT40 TDP1 CPT – qHTS for Inhibitors of human tyrosyl-DNA phosphodiesterase 1 (TDP1): qHTS in cells in presence of CPT | chicken DT40 Tdp1-/-;hTDP1 cells + 20 nM CPT, ATP luminescence, 48 h | Potency, µM (doses to about 46.2 µM), without a hit: top-dose activity change, negative = growth inhibition, hits mostly inhibitors | actives 12% (n = 420,000); note: potency is the fitted concentration of half-maximal effect; nearly all actives have a fitted effect of over 55% in size
#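 Cell growth measured by CellTiter-Glo luminescence after a minimum 48 h, 37 C compound exposure with 20 nM CPT in Tdp1-knockout DT40 cells stably expressing hTDP1, seeded 400/well; qHTS titration format.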
# TDP1 cell noCPT – qHTS for Inhibitors of human tyrosyl-DNA phosphodiesterase 1 (TDP1): qHTS in cells in absence of CPT; DT40 Tdp1-/- hTDP1 cells, no CPT, ATP luminescence, 48 h; Potency, µM (titrated, usually from 46.2 µM), inactives show at the highest dose activity change, negative = growth inhibition, actives largely listed as inhibitors; actives 15% (n = 420,000); AID 686978, 2013; note: potency is the fitted concentration of half-maximal effect; nearly all actives have a fitted effect of over 55% in size
#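 Compound effects on proliferation are scored in DT40 Tdp1-/-;hTDP1 cells in the absence of CPT. ATP levels (CellTiter-Glo luminescence) are recorded after a ≥48 hr, 37 °C incubation.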
# HT1080NT lethal – qHTS for induction of synthetic lethality in tumor cells producing 2HG: qHTS for the HT-1080-NT fibrosarcoma cell line; HT-1080-NT fibrosarcoma viability, CellTiter-Glo ATP luminescence, 48 h; Potency, µM (titrated, usually from 46.1 µM), without a hit: at the top dose activity, negative = less viability, usual class: cytotoxic; actives 1.6% (n = 360,000);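 note: NT is the 2HG producing partner of a matched IDH1 knockdown line; potency is the fitted concentration of half-maximal effect; 0% = DMSO-treated cells and -100% = media-only wells without cells; nearly all actives have a fitted effect of over 55% in size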
#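 Luminescent CellTiter-Glo readout after 48 hours of compound exposure at 37 degrees C defined viability of HT-1080-NT cells. Activity was normalized to DMSO wells and cell-free media wells; concentration-response curves were fitted and assigned curve classes.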
# IL-1B inflam inh – qHTS for Inhibitors of Inflammasome Signaling: IL-1-beta AlphaLISA Primary Screen; activity change, % at 57.5 µM; THP-1 LPS/ATP IL-1B secretion, AlphaLISA, 16 h; hits give low values; actives 4.7% (n = 360,000); in the data active = activity change below about -50%; inconclusive = mostly about -30% to -49%
#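 THP-1 cells pretreated 1 hr with compounds (up to 57.5 uM final), then stimulated with LPS (250 ng/mL final) plus ATP (1.25 mM final); secreted IL-1B measured by AlphaLISA after 16 hr, decreased signal indicating inhibition.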
# ALOX12 inh – Primary qHTS assay for inhibitors of human arachidonate 12S-lipoxygenase (ALOX12): Round 2; Polyunsaturated fatty acid lipoxygenase ALOX12 (Homo sapiens), P18054; purified 12hLO, xylenol orange hydroperoxide absorbance; Potency, µM (doses to about 108 µM), for inactives: at the highest dose activity change, negative = inhibition, hits mostly inhibitors; actives 1.1% (n = 580,000); AID 1671190, 2021; note: potency is the fitted concentration of half-maximal effect
# Target sequence (P18054 whole entry, looked up): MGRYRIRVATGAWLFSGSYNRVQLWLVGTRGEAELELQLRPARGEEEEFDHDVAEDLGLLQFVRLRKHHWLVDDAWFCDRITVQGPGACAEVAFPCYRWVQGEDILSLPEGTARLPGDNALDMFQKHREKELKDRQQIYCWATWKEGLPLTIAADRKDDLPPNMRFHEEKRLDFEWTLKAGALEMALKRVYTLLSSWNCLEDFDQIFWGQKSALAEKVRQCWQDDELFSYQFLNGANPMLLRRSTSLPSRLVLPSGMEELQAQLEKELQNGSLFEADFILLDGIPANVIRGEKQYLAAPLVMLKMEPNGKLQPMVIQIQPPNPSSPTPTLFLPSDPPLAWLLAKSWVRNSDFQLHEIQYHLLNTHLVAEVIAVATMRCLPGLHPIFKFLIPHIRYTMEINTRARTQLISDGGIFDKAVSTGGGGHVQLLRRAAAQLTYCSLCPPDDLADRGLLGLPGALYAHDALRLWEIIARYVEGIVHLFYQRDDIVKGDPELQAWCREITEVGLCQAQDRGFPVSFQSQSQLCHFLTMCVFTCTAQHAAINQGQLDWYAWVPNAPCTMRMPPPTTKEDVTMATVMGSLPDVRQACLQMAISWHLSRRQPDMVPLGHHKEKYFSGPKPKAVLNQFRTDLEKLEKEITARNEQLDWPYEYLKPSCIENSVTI
#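 Purified human 12hLO at 150 nM in 25 mM Hepes, 0.01% Triton X-100, pH 7.0, preincubated 15 min at room temperature with compound. Reaction started with 40 uM arachidonic acid, 30 min at room temperature. Hydroperoxide measured by Fe-xylenol orange, 573/405 nm absorbance ratio.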
# HT1080 IDH1KD tx – qHTS for induction of synthetic lethality in tumor cells producing 2HG: qHTS for the HT-1080-IDH1KD cell line; actives 2% (n = 360,000); Potency, µM (top dose mostly 46.1 µM), without a hit: top-dose activity, negative = toxicity, hits mostly cytotoxic; HT-1080 IDH1 knockdown viability, ATP luminescence, 48 h;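 note: potency is the fitted concentration of half-maximal effect; 0% = DMSO wells and -100% = cell-free medium wells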
#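 Cytotoxicity counter-line: IDH1KD HT-1080, 48 h, CellTiter-Glo. Curves classed by r2, magnitude and activity.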
# Starred values were filed as active, the others as inactive; i = inactive; u = inconclusive; x = not tested or not shown. Unless noted, calls come from the whole dose curve; as a rule, active = well fitted curve in the direction sought with a large enough effect; inconclusive = small, poorly fitted or top-dose-only effect, or another doubt; inactive = no such curve, though single readings can be large; an effect the other way counts as inactive or inconclusive. Unless noted, % is set by controls: 0 for no effect and ±100 for the full control effect.
SMILES,DT40 TDP1 CPT,TDP1 cell noCPT,HT1080NT lethal,IL-1B inflam inh,ALOX12 inh,HT1080 IDH1KD tx
O=C(/C=C/c1cccnc1)c1ccc(NC(=O)c2cccc(Br)c2)cc1,7.1µM*,3.2µM*,-13%,-25,0%,-15%
O=C(CSc1nc2c([nH]c3ccccc32)c(=O)n1-c1ccc(F)cc1)NCc1ccccc1,-26%,-11%,x,x,-19%,x
CCCC1CC(C(=O)N[C@H](C(C)O)C2OC(SC)[C@@H](O)C(O)C2O)N(C)C1 (some centres not stated),-4%,-5%,x,x,x,x
O=C(N/N=C/c1ccc(N(c2ccccc2)c2ccccc2)cc1)C1CC1,x,x,x,x,-5%,x
COCCCn1c(SCc2nnc(-c3ccc(OC)c(OC)c3)o2)nc2ccccc2c1=O,u,23µM*,u,u,-1%,u
c1ccc(-c2cc3nc(NCc4cccs4)nc(NCc4ccc5occc5c4)c3s2)cc1,u,u,16µM*,-89*,u,18µM*
O=C(N/N=C/C(Br)=C/c1ccccc1)c1ccccc1[N+](=O)[O-],13µM*,13µM*,-3%,-19,-9%,-1%
CCCCC(=O)NC(=S)NNC(=O)c1ccc(OC)cc1,4.6µM*,3.3µM*,u,205,u,u
Cc1ccc(NC(=O)c2cn(CCC#N)nc2-c2cccs2)c([N+](=O)[O-])c1,u,12µM*,-3%,0,-8%,-11%
CC(C)CC(=O)NC(c1ccccc1)c1c(O)ccc2ccccc12 (configuration not stated),u,u,-9%,-80*,18%,-16%
CN1CCN(C(=S)c2cn(Cc3ccc(F)cc3)c3ccccc23)CC1,u,u,-16%,-9,-27%,-26%
Cc1cccc(NC(=O)C(C#N)C(=O)CCc2ccccc2)c1 (configuration not stated),x,x,x,x,32µM*,x
CC(C)(C)C(=O)NCCc1ccsc1,x,x,x,x,39%,x
COc1ccccc1-c1nc(N(C)C)c2ccccc2n1,u,u,x,x,32µM*,x
CCC/C=C/c1ccc(CN2C(CC(C)C)C(=O)N(Cc3cn(CCC4OCCCO4)nn3)CCS2(=O)=O)cc1 (configuration not stated),u,23µM*,-17%,u,u,u
COc1cccc(C(=O)NCC2(c3ccccc3)CCCC2)c1OC,18µM*,9.2µM*,0%,18,0%,-17%
CONC(=O)c1ccccc1C(=O)c1ccccc1,x,x,x,x,19%,x
O=C(COC(=O)/C=C/C(=O)OCC(=O)Nc1ccccc1F)Nc1ccccc1F,u,u,-3%,-82*,0%,-4%
Fc1ccc(C2=NN(c3cccc(C(F)(F)F)c3)C(c3ccc(F)cc3)C2)cc1 (configuration not stated),x,x,x,x,-17%,x
CCN(CCCNC(=O)c1cc2c(=O)n(CC)c3ccccc3c2s1)c1cccc(C)c1,u,u,x,x,-11%,x
O=C(NCCCSc1ccccc1)c1cccnc1,-6%,0%,1%,54,-13%,1%
